According to PubChem BioAssay:

molecular target: Homeobox protein Hox-A13 (Mus musculus) (UniProt Q62424); test: disruptors of Hoxa13 oligonucleotide interaction – biochemical, fluorescence polarization, labeled oligonucleotide, primary screen (AID 1185); settings: Hoxa13:DNA binding, 15 min, higher = more signal, called active from +8 up or from −8 down
Sequence (Q62424 whole entry, looked up): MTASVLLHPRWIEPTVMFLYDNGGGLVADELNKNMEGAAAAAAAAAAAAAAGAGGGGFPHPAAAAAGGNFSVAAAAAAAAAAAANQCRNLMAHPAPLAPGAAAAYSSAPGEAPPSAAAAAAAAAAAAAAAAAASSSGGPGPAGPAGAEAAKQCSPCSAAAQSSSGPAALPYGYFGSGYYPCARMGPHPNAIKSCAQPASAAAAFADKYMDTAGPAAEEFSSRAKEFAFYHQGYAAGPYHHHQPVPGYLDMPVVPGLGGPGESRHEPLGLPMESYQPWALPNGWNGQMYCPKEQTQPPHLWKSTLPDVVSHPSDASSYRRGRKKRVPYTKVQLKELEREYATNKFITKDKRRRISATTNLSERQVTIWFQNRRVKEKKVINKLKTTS

z-score, inactive:
Cc1cc(C)c(C(O)C2C=CC3C(=O)N(c4ccccc4)C(=O)C3N2Nc2ccc(C#N)cc2)c(C)c1 (stereo not given) 0.783
COCCOC(=O)N1C(=O)[C@@]2(c3cc(C#CCNC(N)=O)ccc31)[C@H](c1ccc(OCCO)cc1)N1[C@H](c3ccccc3)[C@H](c3ccccc3)OC(=O)[C@H]1[C@@H]2C(=O)N1CCc2cc(OC)c(OC)cc2C1 1.91
Cc1ccc(S[C@]2(C(=O)NCC(C)C)CC(=O)N(Cc3ccccc3)[C@@H]2c2ccc(CO)cc2I)cc1 -3.29
C=CC(=C)C1=CCO[C@@H]1[C@H]1CCCN1S(=O)(=O)c1ccccc1[N+](=O)[O-] -2.41
COCC(=C=CC[C@@H](O)c1ccc(CO)o1)CCO -3.24
[N-]=[N+]=Nc1ccccc1C[C@]1(C(=O)NCCN2CCOCC2)N=C(c2ccc(OCCCO)cc2)O[C@H]1c1ccccc1 -5.89
COc1ccc(C(=O)Nc2cccc(CN3C(=O)[C@]4(O[C@H](CC(=O)N5CCC[C@H]5CO)[C@@H]([Si](C)(C)c5ccc(OC)cc5)[C@@H]4C)c4ccccc43)c2)cc1 -2.44
CCCCCN1CC=CC23O[C@@H]4/C=C\CCC(C)OC(=O)C4[C@H]2C(=O)N(CCCCCO)[C@@H]3C1=O (stereo not given in full) -4.05
CCCCCN1CC=CC23O[C@@H]4C=CCOC(=O)[C@@H]4[C@H]2C(=O)N(CCCO)[C@@H]3C1=O (stereo not given in full) -3.67
O=C1O[C@H](c2ccccc2)[C@H](c2ccccc2)N2[C@H]1[C@@H](C(=O)Nc1nc3ccccc3s1)[C@]1(C(=O)Nc3ccccc31)[C@H]2c1ccc(O)cc1 -0.0851
O=C1O[C@H](c2ccccc2)[C@H](c2ccccc2)N2[C@H]1[C@@H](C(=O)O)[C@]1(C(=O)Nc3ccc(C#CC4=CCCCC4)cc31)[C@H]2c1ccc(OCCO)cc1 -5.08
CC=CC(O)C1C=CC2C(=O)N(c3ccccc3)C(=O)C2N1Nc1ccc(C(C)C)cc1 (stereo not given) -2.24
O=C1OCCC=C[C@H]2OC34C=CCN(Cc5ccccc5)C(=O)[C@H]3N(CCCCCO)C(=O)[C@@H]4C12 (stereo not given in full) -4.46
COCCOC(=O)N1C(=O)[C@@]2(c3cc(C#CCNC(N)=O)ccc31)[C@H](c1ccc(O)cc1)N1[C@H](c3ccccc3)[C@H](c3ccccc3)OC(=O)[C@H]1[C@@H]2C(=O)Nc1nc2ccccc2s1 -0.523
O=C1O[C@H](c2ccccc2)[C@H](c2ccccc2)N2[C@H]1[C@@H](C(=O)O)[C@]1(C(=O)Nc3ccc(C#CC4(O)CCCCCC4)cc31)[C@H]2c1ccc(OCCO)cc1 -6.3
O=C1OCCC=C[C@H]2OC34C=CCN(c5ccc6ccccc6c5)C(=O)[C@H]3N(CCCCCO)C(=O)[C@@H]4C12 (stereo not given in full) -5.5
Cc1ccc(S[C@]2(C(=O)NC3CC3)CC(=O)N(C3CCCCC3)[C@@H]2c2ccc(CO)cc2I)cc1 -4.11
COc1cc2c(cc1O)C(C)N(Cc1cccc(OC(F)(F)F)c1)CC2 (stereo not given) -3.46
COc1ccc(C#Cc2ccc3c(c2)[C@]2(C(=O)N3)[C@H](c3ccc(O)cc3)N3[C@H](c4ccccc4)[C@H](c4ccccc4)OC(=O)[C@H]3[C@@H]2C(=O)N2CCCCCCC2)cc1 3.13
COC(=O)[C@@]1(Cc2ccccc2)[C@H]2c3cc(C(=O)N(C)C)n(Cc4cc(C)n(C)n4)c3C[C@H]2CN1C(=O)c1ccccc1 -5.13
C=CC(COC(C)=O)NS(=O)(=O)c1ccc(Br)cc1 (stereo not given) -0.546
COC(=O)c1c(CC[C@@H](CO)NC(=O)N[C@@H](Cc2ccccc2)Cn2cc(C3(O)CCCCC3)nn2)oc(C(C)=O)c1C(=O)OC -5.32
COC(=O)C(CC#Cc1ccc2c(c1)[C@]1(C(=O)N2)[C@H](C(=O)NC[C@H](O)c2ccccc2)[C@H]2C(=O)O[C@H](c3ccccc3)[C@H](c3ccccc3)N2[C@@H]1c1ccc(OCCO)cc1)C(=O)OC -2.24
C=CCC(OC(C)=O)[C@@H]1[C@@H](N(Cc2ccc(-c3cccc(C(F)(F)F)c3)o2)C(=O)c2ccc(C)cc2)c2cc(OCCCO)ccc2N1C(=O)c1ccc(-c2ccccc2)cc1 (stereo not given in full) -1.07
COc1cccc(C(=O)O[C@H]2CC[C@]3(C)C4=C(CCC3C2(C)C)[C@]2(C)CC[C@H]([C@H](C)CCCC(C)C)[C@@]2(C)CC4)c1 (stereo not given in full) -0.87
CN(C)C(=O)[C@@]1(CCC(=O)OC(C)(C)C)N=C(c2ccc(OCCCO)cc2)O[C@H]1c1ccccc1 -5.79
O=C1OCCC/C=C\[C@H]2OC34C=CCN(Cn5nnc6ccccc65)C(=O)[C@H]3N(CCCCCO)C(=O)[C@@H]4C12 (stereo not given in full) -4.39
C=C[C@H](C)[C@@H](O)c1ccc(O)c2ccccc12 -2.67
COc1ccc(CCNC(=O)[C@@]2(Sc3ccc(C)cc3)CC(=O)N(Cc3ccccc3Cl)[C@@H]2c2ccc(CO)cc2I)cc1 -2.24
COCCOC(=O)N1C(=O)[C@@]2(c3cc(C#CCNC(N)=O)ccc31)[C@H](C(=O)N1CCN(c3ncccn3)CC1)[C@H]1C(=O)O[C@H](c3ccccc3)[C@H](c3ccccc3)N1[C@@H]2c1ccccc1OCCO -1.39
CCCCCN1CC=CC23O[C@@H]4/C=C\CCCOC(=O)C4[C@H]2C(=O)N(CCCCCCO)[C@@H]3C1=O (stereo not given in full) -5.27
O=C1N(CCS(=O)(=O)c2ccccc2)Cc2ccccc2C[C@]12N=C(c1ccc(OCCCO)cc1)O[C@@H]2c1ccccc1 -2.61
COC(=O)[C@@]1(Cc2ccccc2N=[N+]=[N-])COC(c2ccc(OCCCO)cc2)=N1 -5.06
C=C(CCCC)C(=O)CC[C@H](OC(=O)c1cccnc1)c1cccc(OCCO)c1 -4.56
CCOC(=O)C[C@H]1[C@H](OC(=O)c2ccc(-c3ccccc3)cc2)[C@@H](NC(=O)c2ccc3ccccc3c2)c2cc(OCCCO)ccc2N1C(=O)Cc1ccc(OC)cc1 -1.89
